FBW7 activator – FBW7 E3 ligase activators, primary screen, biochemical, AlphaScreen, human. AID 1259310, 2017. F-box/WD repeat-containing protein 7 (Homo sapiens), Q969H0. actives 0.13% (n = 650,000). normalized activity (activation), % at 26.1 µM. AlphaScreen FBW7–phospho-cyclin E peptide binding, activator screen; in the data active means normalized activity above about 1.9%;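 further: purified mutant Fbw7 with reduced substrate affinity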
Target sequence (Q969H0 whole entry, looked up): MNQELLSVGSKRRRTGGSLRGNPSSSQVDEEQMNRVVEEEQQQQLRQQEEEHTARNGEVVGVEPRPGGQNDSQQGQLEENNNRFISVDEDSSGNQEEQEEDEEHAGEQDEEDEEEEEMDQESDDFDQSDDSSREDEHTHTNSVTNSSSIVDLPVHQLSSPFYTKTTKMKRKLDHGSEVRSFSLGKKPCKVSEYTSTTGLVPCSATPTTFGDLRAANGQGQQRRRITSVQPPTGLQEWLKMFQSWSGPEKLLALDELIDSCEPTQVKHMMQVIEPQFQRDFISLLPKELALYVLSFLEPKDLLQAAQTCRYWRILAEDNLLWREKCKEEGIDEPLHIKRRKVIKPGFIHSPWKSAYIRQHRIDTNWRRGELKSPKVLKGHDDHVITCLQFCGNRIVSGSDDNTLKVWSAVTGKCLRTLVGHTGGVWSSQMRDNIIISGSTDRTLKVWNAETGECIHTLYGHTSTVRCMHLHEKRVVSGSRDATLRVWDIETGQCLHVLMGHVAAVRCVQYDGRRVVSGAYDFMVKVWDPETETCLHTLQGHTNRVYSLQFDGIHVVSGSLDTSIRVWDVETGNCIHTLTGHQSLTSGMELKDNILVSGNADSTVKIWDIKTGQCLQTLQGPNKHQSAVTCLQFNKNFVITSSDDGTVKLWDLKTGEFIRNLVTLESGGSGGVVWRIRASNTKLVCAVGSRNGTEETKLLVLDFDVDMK
TEAD-YAP block – TEAD-YAP interaction inhibition, primary screen, TEAD-YAP interaction inhibitor project, luminescence, HEK-TIYL cells; TEAD-Gal4/YAP UAS-luciferase luminescence; inhibition, % at 9.12 µM; actives 1.4% (n = 640,000); AID 1259422, 2018; in the data active means inhibition above about 32%
GPR151 ag – activators of human GPR151, primary screen, cell-based, PathHunter beta-arrestin, luminescence; activation, % at 11.2 µM; PathHunter beta-arrestin GPR151 cells; actives 1% (n = 650,000); G-protein coupled receptor 151 (Homo sapiens), Q8TDV0; in the data active means activation above about 4.9%
MITF primary – MITF inhibitors, primary screen, biochemical, AlphaScreen, human | AlphaScreen MITF homodimerization, bead proximity signal | actives 0.91% (n = 650,000) | inhibition, % at 2.6 µM | AID 1259374, 2018; in the data active means inhibition above about 50%
MITF confirm – MITF inhibitors, retest of hits, confirmation, biochemical, AlphaScreen, triplicate | shares compounds with MITF primary | AlphaScreen MITF homodimerization, biotin/His-MITF beads | inhibition, % at 2.6 µM | actives 16% (n = 4,700);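 active means inhibition above a cutoff derived from the DMSO control wells, cut at about 28% in these data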;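 further: inhibitors lower the bead chemiluminescence by keeping MITF from dimerizing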
AlphaScreen intf2 – AlphaScreen optical interference compounds, counter-screen for MITF inhibitor project, biochemical, triplicate; shares compounds with MITF primary; LysRS AlphaScreen counterscreen, signal interference; inhibition, % at 2.6 µM; actives 7.6% (n = 4,700);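 active means inhibition above a cutoff derived from the DMSO control wells, cut at about 30% in these data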
Of the large screens only hits and unclear results are named; the others gave an inactive call (follow-up assays come after a bar, where shown). Hits are enriched below; roughly 3.5% of the tested compounds scored in any of these assays.

CC(C)N1CCN(Cc2ccc([N+](=O)[O-])cc2)CC1	MITF primary 66.6 | MITF confirm inactive | AlphaScreen intf2 inactive
Cc1ccsc1CC1(CCc2ccncc2)C(=O)N(C)C(=O)N(C)C1=O	none
CN1CC=C(c2noc(CCC(=O)Nc3nc4ccccc4s3)n2)CC1	none
CC(C)N1CCN(Cc2cccc(F)c2)CC1	MITF primary 62 | MITF confirm inactive | AlphaScreen intf2 inactive
CCC(C)N1CCN(Cc2cccc(F)c2)CC1 (centres undefined)	none
CCN1CCN(Cc2ccc(OC)cc2OC)CC1	none
CN1CCN(Cc2cccc(F)c2)CC1	none
Fc1cccc(CN2CCN(Cc3cccc(F)c3)CC2)c1	MITF primary 68 | MITF confirm inactive | AlphaScreen intf2 inactive
CCC(CC)N1CCN(Cc2cccc(F)c2)CC1	MITF primary 73 | MITF confirm inactive | AlphaScreen intf2 inactive
CC(C)OC(=O)C1(O)c2ccccc2-c2ccccc21	none
NCCc1c[nH]c2c(Cl)cc(Cl)cc12	none
CCOC(=O)C1C2NC(=S)N(c3ccccc3)C1(C)Oc1c(OCC)cccc12 (centres undefined)	none
Brc1cccc(CN2CCN(Cc3cccc(Br)c3)CC2)c1	MITF primary 77 | MITF confirm inactive | AlphaScreen intf2 inactive
COc1cccc(CN2CCN(C(C)C)CC2)c1OC	MITF primary 68.7 | MITF confirm inactive | AlphaScreen intf2 inactive
CN(C)c1ccc(/C=C2/C(=O)NC(=S)N(c3ccccc3F)C2=O)cc1	none
COc1cccc(CN2CCN(C)CC2)c1OC	none
CC(C)CN1CCN(Cc2cc(F)ccc2F)CC1CCO (centres undefined)	none
CCC(C)N1CCN(Cc2cccc(C)c2)CC1 (centres undefined)	none
Fc1cccc(CN2CCN(Cc3ccc(Cl)cc3)CC2)c1	MITF primary 70 | MITF confirm inactive | AlphaScreen intf2 inactive
CN1CCN(Cc2ccc(F)c(Br)c2)CC1	MITF primary 80.4 | MITF confirm inactive | AlphaScreen intf2 inactive
Fc1ccc(CN2CCN(Cc3cccc(Cl)c3)CC2)cc1	MITF primary 68 | MITF confirm inactive | AlphaScreen intf2 inactive
COc1ccccc1CN1CCN(Cc2ccccc2F)CC1	none
Cc1nc2ccc(NC(=O)C3CC3)cc2c(=O)n1-c1ccc(F)cc1	none
Fc1cccc(CN2CCN(Cc3ccc4c(c3)OCO4)CC2)c1	MITF primary 56 | MITF confirm inactive | AlphaScreen intf2 inactive
COc1ccccc1N1CCN(Cc2ccccc2C#N)CC1	MITF primary 54.7 | MITF confirm inactive | AlphaScreen intf2 inactive
C[n+]1ccc(-c2cc[n+](C)cc2)cc1	MITF primary 64.7 | MITF confirm inactive | AlphaScreen intf2 inactive
O=C(COc1ccc(Br)cc1)N1CCN(Cc2ccncc2)CC1	MITF primary 100 | MITF confirm inactive | AlphaScreen intf2 inactive
COc1cccc(CN2CCN(Cc3ccccc3)CC2)c1OC	MITF primary 68.6 | MITF confirm inactive | AlphaScreen intf2 inactive
O=c1cccc2n1CC1CC2CN(C(=S)Nc2ccccc2)C1 (centres undefined)	none
Cc1ccccc1CN1CCN(CC(C)(C)C)C(CCO)C1 (centres undefined)	none
Fc1ccc(CNCCc2c[nH]c3ccccc23)cc1	none
C[C@]12CCC(=O)C=C1CC[C@@H]1[C@@H]2CC[C@]2(C)C(=O)CC[C@@H]12	none
O=C(NCc1cccs1)c1ccc(CN2CC3CCC2C3)[nH]c1=O (centres undefined)	none
O=C(COc1ccccc1)N1CCN(Cc2cccc(Cl)c2)CC1	none
COc1cc2c(cc1OC)CN(c1ccc([N+](=O)[O-])c3cnccc13)CC2	none
CCOc1ccc(CN2CCN(Cc3ccccc3F)CC2)cc1	MITF primary 75 | MITF confirm inactive | AlphaScreen intf2 inactive
O=C(Cc1noc2ccccc12)N1CCN(Cc2nc3ccccc3[nH]2)CC1	MITF primary 77.5 | MITF confirm inactive | AlphaScreen intf2 inactive
Fc1cccc(F)c1CN1CCN(c2ccccc2)CC1	MITF primary 56 | MITF confirm inactive | AlphaScreen intf2 inactive
COc1cc(Br)c(CN2CCN(C)CC2)cc1OC	none
COc1ccc(CN2CCN(Cc3ccccc3)CC2)c(OC)c1	MITF primary 67.0 | MITF confirm inactive | AlphaScreen intf2 inactive
